Experimental findings from PubChem BioAssay are described below.

The source made the active and inactive calls.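 Rule for the calls, unless noted: active = inhibition above 20% together with a positive visual image hit; inconclusive = visual image hit but inhibition not above 20%; inactive = no visual image hit.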

Assay [1] in a line: inhibitors of TNFa-induced NFkB p65 translocation, primary screen, imaging, HUVEC, MLSMR starter and 10KST1 sets (AID 438).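 For inhibition: signal is the nuclear over cytoplasmic p65 intensity ratio per well.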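 Note: compound added about 3h40 before a 20 min TNFalpha stimulation.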 To be noted: HUVEC TNFa-induced p65 nuclear translocation; cell count: measured here: nuclei count (cytotoxicity indicator), at 2.08 µM; inhibition: at 2 µM, stronger effect = higher value, 0% TNFa-plus-vehicle, 100% no-TNFa wells.
Assay [2] is described as follows: inhibitors of mutant huntingtin aggregation, primary screen, imaging, exon1htt(103Q)mCFP cells, high-content imaging (AID 483;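 active = visual image review flags a hit and inhibition of aggregation exceeds 20%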;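 note: compound exposure lasted 3 days before fixation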;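 for nuclei count: percent of the per-plate median nuclei count of sample wells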). As to conditions: exon1htt(103Q)mCFP cell line, aggregate imaging, at 2 µM; inhibition of aggregation: stronger effect = higher value; nuclei count: measured here: cell count, toxicity.
Assay [3] can be described thus: inhibitors of E-selectin induction by TNFa, primary screen, imaging, HUVEC, immunofluorescence, MLSMR starter and 10KST1 sets (AID 487;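 active = visually confirmed hit in the image check and inhibition above 20%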;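 for inhibition: signal is fraction of cell area covered by stained E-selectin grains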;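 for nuclei count: 100% = median nuclei count of all wells on the same plate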). As to conditions: HUVEC TNFalpha-induced E-selectin immunofluorescence imaging, at 2 µM; inhibition: stronger effect = higher value; nuclei count: measured here: cell number, toxicity.
The target of assay [4] is Voltage-gated potassium channel subunit beta-2 (Rattus norvegicus) (UniProt P62483). Nature of the assay: KvBeta enzyme negative modulators, primary screen, biochemical, NADPH fluorescence (AID 622;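 active = fluorescence slope higher than the sample average by over 3 SD, cut at about -0.22 in these data, passing the limit was not always enough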;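 note: slope of raw intensity against log time taken from 70 to 1610 s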). To be noted: recombinant KvBeta, 4-cyanobenzaldehyde reduction, at 10 µM, stronger effect = higher value.
For assay [5] the target is unchanged. Briefly: KvBeta positive modulators, primary screen, biochemical, NADPH fluorescence (AID 623;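 active = NADPH fluorescence slope more negative than the mean of all samples by about 3 SD, 99.7% confidence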;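 note: fluorescence intensity change per second fitted from 20 to 320 s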). As to conditions: Recombinant KvBeta, NADPH fluorescence decrease slope, 10 min; at 10 µM; stronger effect = lower value.
The target of assay [6] is Alpha-2C adrenergic receptor (Homo sapiens) (UniProt P18825). Briefly: modulators of alpha2C/GIRK thallium flux, primary screen, cell-based, HEK293 alpha2C/GIRK1/2 (AID 624;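 active = fluorescence slope after compound addition differing from the mean of all screened samples at 99.7% confidence, in either direction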;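 note: slope of fluorescence ratio to pre-addition baseline per second over 15 to 24 s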). As to conditions: thallium flux BTC fluorescence, at 10 µM, actives lie on both sides.
Assay [7] is described as follows: inhibitors of Sendai virus-induced IRF3 signaling, primary screen, TLR/RLR signaling modifier project, cell-based, Sendai virus stimulus, luciferase, 10K MLSCN set (AID 602276;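 active = inhibition at or above 50% at 10 µM; inactive = inhibition below 50%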;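 note: firefly luciferase from ISG56 promoter only with Renilla not read in this screen; 0% = Sendai virus plus DMSO and 100% = medium plus DMSO without virus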). To be noted: HEK293 RL24 IRF3 luciferase reporter, at 10 µM, stronger effect = higher value.
The nature of assay [8]: inhibitors of poly I:C-induced TLR3 signaling, primary screen, cell-based, poly I:C stimulus, luciferase, 10K MLSCN set (AID 602277;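 active = inhibition of the reporter signal at or above 50%; inactive = inhibition below 50%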). As to conditions: HEK293-TLR3 RL24 IRF3 luciferase reporter, at 10 µM, stronger effect = higher value.

Voltage-gated potassium channel subunit beta-2 (Rattus norvegicus), sequence (P62483 whole entry, looked up): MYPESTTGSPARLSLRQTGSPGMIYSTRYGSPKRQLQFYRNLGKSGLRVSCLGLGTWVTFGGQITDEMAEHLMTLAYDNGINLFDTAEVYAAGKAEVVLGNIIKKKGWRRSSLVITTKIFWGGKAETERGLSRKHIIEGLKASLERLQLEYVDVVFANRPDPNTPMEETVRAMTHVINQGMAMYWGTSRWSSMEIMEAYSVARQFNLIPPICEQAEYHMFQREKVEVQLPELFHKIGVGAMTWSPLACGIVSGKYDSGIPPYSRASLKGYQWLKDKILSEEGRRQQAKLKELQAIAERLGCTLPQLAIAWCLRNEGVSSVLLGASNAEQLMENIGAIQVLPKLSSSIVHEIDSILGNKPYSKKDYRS
Alpha-2C adrenergic receptor (Homo sapiens), sequence (P18825 whole entry, looked up): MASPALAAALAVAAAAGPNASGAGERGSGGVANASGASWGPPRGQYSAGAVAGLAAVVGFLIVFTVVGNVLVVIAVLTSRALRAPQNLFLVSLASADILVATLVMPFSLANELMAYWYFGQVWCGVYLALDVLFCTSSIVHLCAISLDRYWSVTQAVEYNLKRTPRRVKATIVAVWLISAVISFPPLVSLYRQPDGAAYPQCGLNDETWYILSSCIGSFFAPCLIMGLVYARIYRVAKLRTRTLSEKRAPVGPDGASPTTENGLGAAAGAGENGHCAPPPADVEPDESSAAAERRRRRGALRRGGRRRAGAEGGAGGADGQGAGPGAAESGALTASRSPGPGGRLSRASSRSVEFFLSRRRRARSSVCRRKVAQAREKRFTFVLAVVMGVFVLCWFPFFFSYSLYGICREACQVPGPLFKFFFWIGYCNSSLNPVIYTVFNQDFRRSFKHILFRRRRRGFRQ

For the compound `Cc1cccc2c1nc(-c1ccccc1)n1cnnc21`, the cell count in assay [1] was 345. The inhibition in assay [1] was -10.7% (inactive); in assay [3], -58% (inactive); in assay [7], -15.9% (inactive); in assay [8], -12.4% (inactive). Besides, the inhibition of aggregation in assay [2] was -2.7% (inactive). For the same compound, the nuclei count in assay [2] was determined as 73%; in assay [3], 114%. For the same compound, the fluorescence slope in assay [4] was -0.452 (inactive). Further, the NADPH fluorescence slope in assay [5] is -2.6e-08 (inactive). In addition, in assay [6], the slope was 0.00423 (inactive).

As for `COc1cccc2sc(NC(=O)c3ccc(S(=O)(=O)N4CCOCC4)cc3)nc12`, in assay [1], the cell count stood at 357. Besides, the inhibition was 0.5% (inactive) in assay [1], -21% (inactive) in assay [3], 10.2% (inactive) in assay [7] and 9.3% (inactive) in assay [8]. For the same compound, the inhibition of aggregation in assay [2] is 8.5% (inactive). Also, the results for the nuclei count in assay [2] and in assay [3] were 74.7% and 104%, respectively. In addition, in assay [4], the fluorescence slope was -0.289 (inactive). For the same compound, the NADPH fluorescence slope in assay [5] was -2.5e-05 (inactive). Also, the slope in assay [6] is 0.00479 (inactive).

`CCOc1cc(C(=O)N(C)c2ccccc2)cc(OCC)c1OCC`: in assay [1], the cell count came out at 314. The inhibition in assay [1] was 5.5% (inactive); in assay [3], 5.8% (inactive); in assay [7], 18.6% (inactive); in assay [8], 32.8% (inactive). Further, the inhibition of aggregation in assay [2] is 17.8% (inactive). Besides, the nuclei count stood at 97.5% in assay [2] and 86.2% in assay [3]. Further, the fluorescence slope in assay [4] was -0.368 (inactive). Further, in assay [5], the NADPH fluorescence slope is -3.2e-05 (inactive). In addition, the slope in assay [6] was 0.00526 (inactive).

For the compound `COc1cc(NC(=O)C(C)Oc2ccccc2)c(C(=O)O)cc1OC` (centres undefined), the cell count in assay [1] worked out at 622. For the same compound, the inhibition is -1.5% (inactive) in assay [1], -23.7% (inactive) in assay [3], 19% (inactive) in assay [7] and 19.4% (inactive) in assay [8]. The inhibition of aggregation in assay [2] is -0.9% (inactive). The values for the nuclei count in assay [2] and in assay [3] were 108% and 101%, respectively. Also, the fluorescence slope in assay [4] was -0.606 (inactive). Besides, in assay [5], the NADPH fluorescence slope is -2.5e-05 (inactive). Also, in assay [6], the slope was 0.00509 (inactive).

Turning to `Cc1ccc(S(=O)(=O)N2CCOCC(=O)NCCOCCNC(=O)COCC2)cc1`, in assay [1], the cell count was 592. In addition, the inhibition is 2.1% (inactive) in assay [1], -89.9% (inactive) in assay [3], 9.52% (inactive) in assay [7] and 9.55% (inactive) in assay [8]. Moreover, the inhibition of aggregation in assay [2] was -15.3% (inactive). For the same compound, the nuclei count amounted to 116% in assay [2] and 108% in assay [3]. In assay [4], the fluorescence slope is -0.622 (inactive). In addition, the NADPH fluorescence slope in assay [5] is -2.4e-05 (inactive). The slope in assay [6] was 0.00426 (inactive).

In the case of `O=C(C1CCCN(S(=O)(=O)c2cnc[nH]2)C1)N1CC(=O)N(CCc2ccccc2)C(=O)C1` (centres undefined), the cell count in assay [1] came out at 545. For the same compound, the inhibition in assay [1] was 3.4% (inactive); in assay [3], -124% (inactive); in assay [7] it was 9.42% (inactive); in assay [8], 20.7% (inactive). Further, the inhibition of aggregation in assay [2] is -13.8% (inactive). In addition, the nuclei count was 109% in assay [2] and 147% in assay [3]. Besides, the fluorescence slope in assay [4] is -0.573 (inactive). In addition, in assay [5], the NADPH fluorescence slope is 8.9e-06 (inactive). Besides, the slope in assay [6] was 0.0066 (inactive).

Regarding `CCOC(=O)C1CCN(c2c(N3CCCC(C(=O)OCC)C3)c(=O)c2=O)CC1` (centres undefined), in assay [1], the cell count was found to be 838. Moreover, the inhibition in assay [1] is 3.2% (inactive); in assay [3], -138% (inactive); in assay [7] it was -1.39% (inactive); in assay [8], 19.7% (inactive). In assay [2], the inhibition of aggregation is -6.4% (inactive). The nuclei count in assay [2] turned out to be 101%; in assay [3], 115%. Besides, in assay [4], the fluorescence slope was -0.616 (inactive). The NADPH fluorescence slope in assay [5] is 9.3e-06 (inactive). The slope in assay [6] is 0.0058 (inactive).

Turning to `CN(C)c1ccc(NC(=O)Cn2cc3c(n2)CCCC3)cc1`, the cell count in assay [1] is 757. In addition, the inhibition in assay [1] was -11% (inactive); in assay [3], -27.2% (inactive); in assay [7], -2.34% (inactive); in assay [8] it was -8.59% (inactive). In assay [2], the inhibition of aggregation is 17.1% (inactive). Besides, the nuclei count in assay [2] turned out to be 101%; in assay [3] it was 103%. The fluorescence slope in assay [4] is -0.406 (inactive). For the same compound, the NADPH fluorescence slope in assay [5] is -4.3e-05 (inactive). The slope in assay [6] is 0.00475 (inactive).

Consider `CCCCOC(=O)Cn1c(=O)oc2ccc(C)cc21`, for which the cell count in assay [1] stood at 741. The inhibition is -5.8% (inactive) in assay [1], -96.5% (inactive) in assay [3], -5.21% (inactive) in assay [7] and 7.21% (inactive) in assay [8]. In addition, the inhibition of aggregation in assay [2] is 3.3% (inactive). The nuclei count in assay [2] is 38%; in assay [3], 109%. In addition, the fluorescence slope in assay [4] is -0.589 (inactive). Further, the NADPH fluorescence slope in assay [5] was -4.7e-05 (inactive). Also, the slope in assay [6] is 0.00659 (inactive).

Take `O=c1c(CN2CCN(Cc3ccccc3)CC2)coc2ccc(Cl)cc12`: the cell count in assay [1] was found to be 463. Besides, the inhibition is -1.6% (inactive) in assay [1], -69.1% (inactive) in assay [3], -2.78% (inactive) in assay [7] and 4.22% (inactive) in assay [8]. Moreover, the inhibition of aggregation in assay [2] was -1.1% (inactive). In addition, the nuclei count is 113% in assay [2] and 125% in assay [3]. Also, the fluorescence slope in assay [4] is -0.41 (inactive). Further, the NADPH fluorescence slope in assay [5] is -0.000112 (inactive). The slope in assay [6] is 0.00599 (inactive).

For `C#CCNc1c(C)c(C)nc2ncnn12`, the cell count in assay [1] was 306. The inhibition in assay [1] was -9.4% (inactive); in assay [3], -44.2% (inactive); in assay [7], 14.5% (inactive); in assay [8], 9.86% (inactive). Further, the inhibition of aggregation in assay [2] was 32.2% (inactive). In addition, the results for the nuclei count in assay [2] and in assay [3] were 86.1% and 89.3%, respectively. Also, the fluorescence slope in assay [4] is -0.592 (inactive). In addition, the NADPH fluorescence slope in assay [5] was -3.6e-05 (inactive). Also, in assay [6], the slope was 0.00371 (inactive).

In the case of `CCN1C(=O)CC(C(=O)Nc2ccc(F)cc2)SC1=Nc1ccc2c(c1)OCO2` (centres undefined), the cell count in assay [1] turned out to be 551. In addition, the inhibition in assay [1] is -28.9% (inactive); in assay [3] it was 1.8% (inactive); in assay [7] it was 18.1% (inactive); in assay [8] it was 21.5% (inactive). In assay [2], the inhibition of aggregation is 1.1% (inactive). The nuclei count in assay [2] is 110%; in assay [3], 124%. Also, in assay [4], the fluorescence slope is -0.504 (inactive). Also, the NADPH fluorescence slope in assay [5] was -3.2e-05 (inactive). Further, the slope in assay [6] was 0.00494 (inactive).

`Cc1ccc(OCc2nnc(SCC(=O)N3CCOCC3)n2C)cc1`: in assay [1], the cell count came to 594. In addition, the inhibition in assay [1] was -12.9% (inactive); in assay [3], -58.9% (inactive); in assay [7] it was -1.5% (inactive); in assay [8] it was 6.14% (inactive). Besides, in assay [2], the inhibition of aggregation was 6.8% (inactive). The nuclei count in assay [2] was found to be 104%; in assay [3], 116%. The fluorescence slope in assay [4] was -0.372 (inactive). Further, the NADPH fluorescence slope in assay [5] is -1.9e-05 (inactive). Moreover, the slope in assay [6] is 0.00543 (inactive).

Take `COc1ccc(C(=O)NCCn2ccc3ccccc32)c(OC)c1`: the cell count in assay [1] amounted to 280. The inhibition in assay [1] is -2.5% (inactive); in assay [3], -40.8% (inactive); in assay [7] it was 1.44% (inactive); in assay [8], -24.1% (inactive). For the same compound, the inhibition of aggregation in assay [2] is 0.8% (inactive). The nuclei count came to 80.1% in assay [2] and 95.6% in assay [3]. Moreover, in assay [4], the fluorescence slope is -0.608 (inactive). The NADPH fluorescence slope in assay [5] is 6.8e-06 (inactive). Besides, the slope in assay [6] was 0.00591 (inactive).
